Sampled rows, rich in hits. Any-hit rate of the full collection: about 19%.
SW480 rereplic: A quantitative high throughput screen for small molecules that induce DNA re-replication in SW480 colon adenocarcinoma cells | hit rate 1.8% among 340,000 | AID 624297, 2012 | SW480 DNA re-replication, Hoechst DNA content imaging, 48 h | Potency, µM (titrated, usually from 46.1 µM), for the others: at the highest dose re-replication activation, most hits filed as activators; also: potency is read from the fitted curve at half-maximal effect; % of control where 0% means no effect; nearly all actives have a fitted effect of over 55% in size
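Per well, 250 cells were exposed to pinned compound for 48 hr. Nuclear DNA was visualised with Hoechst (40 min, 37 C) and total object intensity recorded by fluorescence scanning.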
MCF10A rereplic: A quantitative high throughput screen for small molecules that induce DNA re-replication in MCF 10a normal breast cells; Potency, µM (titrated, usually from 46.1 µM), inactives show top-dose activity, positive = re-replication, actives largely listed as activators; MCF 10A DNA re-replication, Hoechst nuclear intensity, 48 h; hit rate 2.9% among 350,000; also: potency is read from the fitted curve at half-maximal effect; % of control where 0% means no effect; nearly all actives have a fitted effect of over 50% in size
IL1B secr inh: qHTS for Inhibitors of Inflammasome Signaling: IL-1-beta AlphaLISA Primary Screen | THP-1 LPS/ATP IL-1B secretion, AlphaLISA, 16 h; hits give low values | activity change, % at 57.5 µM | hit rate 4.7% among 360,000 | AID 743279, 2014; in the data active = activity change below about -50%; inconclusive = mostly about -30% to -49%; also: % is scaled to controls: 0 for no effect and ±100 for the full control effect
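Secreted IL-1B measured by AlphaLISA bead assay after 16 h compound exposure of THP-1 cells; compounds (final up to 57.5 uM) added 1 h before LPS (250 ng/mL) and ATP (1.25 mM) stimulation; lower signal means less secretion.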
TDP1 cell CPT: qHTS for Inhibitors of human tyrosyl-DNA phosphodiesterase 1 (TDP1): qHTS in cells in presence of CPT. chicken DT40 Tdp1-/-;hTDP1 cells + 20 nM CPT, ATP luminescence, 48 h. Potency, µM (top dose mostly 46.2 µM), for inactives: at the top dose activity change, negative = growth inhibition, hits mostly inhibitors. hit rate 12% among 420,000. AID 686979, 2013; also: potency is read from the fitted curve at half-maximal effect; % is scaled to controls: 0 for no effect and ±100 for the full control effect; nearly all actives have a fitted effect of over 55% in size
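Cell growth measured by CellTiter-Glo luminescence after a minimum 48 h, 37 C compound exposure with 20 nM CPT in Tdp1-knockout DT40 cells stably expressing hTDP1, seeded 400/well; qHTS titration format.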
TDP1 cell noCPT: qHTS for Inhibitors of human tyrosyl-DNA phosphodiesterase 1 (TDP1): qHTS in cells in absence of CPT. DT40 Tdp1-/- hTDP1 cells, no CPT, ATP luminescence, 48 h. Potency, µM (series often up to 46.2 µM), inactives show top-dose activity change, negative = growth inhibition, most hits filed as inhibitors. hit rate 15% among 420,000; also: potency is read from the fitted curve at half-maximal effect; % is scaled to controls: 0 for no effect and ±100 for the full control effect; nearly all actives have a fitted effect of over 55% in size
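DT40 Tdp1-/-;hTDP1 cells, no CPT (DMSO vehicle only), 400 cells/well; compounds pin-transferred; ≥48 hr, 37 °C; CellTiter-Glo 30 min RT dark, luminescence read.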
Chronic BCR inh: qHTS Assay to Find Inhibitors of Chronic Active B-Cell Receptor Signaling. AID 493014, 2011. ABC-DLBCL IkBa-CBG/CBR reporter, luminescence ratio, 4 h. Potency, µM (series often up to 46.1 µM), for inactives: at the top dose activity change, negative = inhibition, actives largely listed as inhibitors. hit rate 0.05% among 340,000; active = well fitted inhibition curve with a large enough effect in the signal ratio, with a control signal flat, not every such curve was filed as active; inconclusive = small, poorly fitted or top-dose-only effect, or effect the other way, or a change in a side signal; the % refers to the signal ratio;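 also: potency is read from the fitted curve at half-maximal effect; plate controls were basal doxycycline-induced cells for no effect and cells given 10 µM MG132 for full effect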
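Doxycycline induced both beetle luciferases in TMD8 lymphoma cells; IKK-driven degradation limits the IkappaBalpha-fused green signal, while red luminescence normalises for cell number and nonspecific effects. Compounds tested up to 46 uM, 4 hrs.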
Starred values were filed as active, the others as inactive; ? = inconclusive; · = not tested or not shown; [ ] = another dose, or the depositor's remark. Unless noted, calls follow the shape of the dose curve; as a rule, active = well fitted curve in the direction sought with a large enough effect; inconclusive = small, poorly fitted or top-dose-only effect, or another doubt; inactive = no such curve, though single readings can be large; an effect the other way counts as inactive or inconclusive.

SMILES	SW480 rereplic	MCF10A rereplic	IL1B secr inh	TDP1 cell CPT	TDP1 cell noCPT	Chronic BCR inh
CCN(C(=O)COC(=O)COc1ccc(Cl)c(C)c1)C1CCS(=O)(=O)C1 (configuration not stated)	-2%	0%	13	-2%	19%	0%
Fc1c(F)c(-n2nnc3ccccc32)c(F)c(F)c1Cl	4%	-7%	-3	0%	-20%	?
O=C(Nc1ccc(S(=O)(=O)N2CCOCC2)cc1)C1CCN(S(=O)(=O)c2ccccc2)CC1	4%	-5%	2	?	16µM*	-10%
COCCCn1c(=N)c(C(=O)NCC2CCCO2)cc2c(=O)n3cccc(C)c3nc21 (configuration not stated)	6.5µM*	13µM*	6	-13%	?	-10%
CCOc1ccc(-c2cc(NC(=O)Nc3ccc(Cl)cc3)c(C(=O)OC)s2)cc1	·	·	·	?	21µM*	·
CCc1nn(-c2ccccc2)c2c1-c1cc(OC)c(OC)cc1C1(N2)C(=O)Nc2ccccc21 (configuration not stated)	?	21µM*	-4	?	?	?
COc1ccc(/C=C/C(=O)N(C)CC(=O)Nc2cccc(F)c2)cc1S(=O)(=O)N1CCCCC1	21µM*	?	4	18µM*	16µM*	2%
COc1ccccc1CNC(=O)c1cc2ccccc2oc1=O	1%	-13%	0	-6%	-10%	4%
CCOc1ccccc1NC(=O)c1nn(-c2ccc(C)cc2)c(=O)n(C)c1=O	·	·	·	-25%	-14%	·
Cc1cc(C)n(CCc2nc3c4ccccc4nc(N4CCN(c5ccccc5)CC4)n3n2)n1	·	·	·	2.9µM*	3.3µM*	·
c1ccc(Nc2cc(-c3ccoc3)ncn2)cc1	·	·	·	-22%	-5%	·
CC(=O)C1C(c2ccc([N+](=O)[O-])cc2)c2c(noc2C)CC1(C)O (configuration not stated)	-23%	-7%	·	5%	-14%	-12%
CCN1CCc2nc(N)sc2C1	2%	0%	-16	?	29µM*	7%
COc1ccc(NC(=O)c2c(C)nn(Cc3ccccc3)c2C)cc1S(=O)(=O)N(C)C	-8%	-2%	25	1%	-19%	-1%
CCCNC(=O)C1(C)CCN(Cc2ccc(-n3ccnc3)cc2)C1 (configuration not stated)	·	·	0	1%	-5%	·
CN1CCN(c2ncnc3c2ncn3[C@H]2CN(Cc3ccc(C(=O)O)cc3)C[C@@H](CO)O2)CC1	·	·	-1	1%	1%	·
Cc1nn(Cc2ccc(C(=O)N3c4ccc(F)cc4CCC3C)o2)c(C)c1Br (configuration not stated)	0%	?	-6	21µM*	16µM*	?
CC(=O)Nc1ccc(Nc2ccc([N+](=O)[O-])cn2)cc1	-3%	-2%	14	?	9.2µM*	4%
Cc1cccc(-n2c(SCC(=O)NCC3CCCO3)nc3ccccc3c2=O)c1C (configuration not stated)	11%	-1%	-29	15µM*	23µM*	-13%
COC(=O)c1ccc(OCCCCN(C)Cc2ccccc2)cc1	24%	18µM*	-12	?	-12%	-1%
FC(F)(F)Oc1ccccc1C(c1nnnn1Cc1ccccc1)N1CCN(C/C=C/c2ccccc2)CC1 (configuration not stated)	·	·	-55*	?	?	·
Cc1cc(C)c2nc(N(CCN(C)C)C(=O)c3ccc4ccccc4c3)sc2c1	-28%	-3%	0	16µM*	13µM*	-3%
COc1ccc(CNC(=O)OC2CC3CC2[C@H]2CCCCN2C3=O)cc1 (some centres not stated)	·	·	21	9%	-9%	·
CC(C)(C)OC(=O)N1C[C@H](O)C[C@H]1C(=O)OCC(=O)c1ccc([N+](=O)[O-])cc1	4%	?	8	16µM*	?	-13%
COc1ccc(-c2csc(C(O)c3ccc(F)c(OC)c3)n2)cc1 (configuration not stated)	·	·	-4	13µM*	15µM*	·
SMILES	SW480 rereplic	MCF10A rereplic	IL1B secr inh	TDP1 cell CPT	TDP1 cell noCPT	Chronic BCR inh
Cc1cn2c(=O)cc(COC(=O)c3cccc(NC(=O)C(C)Oc4ccccc4)c3)nc2s1 (configuration not stated)	·	·	·	-7%	-20%	·
Cc1ccc(NC(=O)C(=O)NCCOc2ccccc2Cl)cc1	-57%	?	-9	?	-29%	-2%
Cc1[nH]c2c(Br)cccc2c1[C@H]1[C@@H](CC#N)C1(C)C	1%[9.22 µM]	?	27	16µM*	?	?
COc1ccccc1CNC(=O)Cn1c(=O)oc2cc(S(=O)(=O)N3CCC(C)CC3)ccc21	·	·	·	5.2µM*	2.9µM*	·
CC(=O)c1ccc(S(=O)(=O)N2CCC(c3nc4ccccc4[nH]3)CC2)cc1	-6%	-13%	8	?	?	11%
C/C=C/COC(=O)c1[nH]c2c(c1C)C(=O)CC(c1ccc(N(C)C)cc1)C2 (configuration not stated)	?	?	-28	26µM*	16µM*	-2%
CCN(CC(=O)NCc1ccco1)S(=O)(=O)c1ccc(OC)cc1	-6%	-1%	-8	-1%	0%	1%
O=c1cnn(-c2ccccc2)c(-c2ccccc2)c1	?	25%	6	?	18µM*	8%
CC1CCN(C(=O)CSc2nc3ccccc3[nH]2)CC1	-1%	?	-16	-15%	-7%	?
COc1ccc(N2CC(C(=O)N3CCC4(CC3)CC(=O)c3ccccc3O4)CC2=O)cc1 (configuration not stated)	-6%	10%	9	?	?	-6%
c1coc(C2=Nc3cccc4cccc(c34)N2)c1	-11%	-4%	?	15µM*	23µM*	3%
COc1cccc(CNC(=O)Cn2c(=O)n3nc(-c4cccc(C)c4)nc3c3ccccc32)c1	·	·	·	16µM*	15µM*	?
CCCCCCC(=O)N1C/C=C\C(c2ccc(OC)cc2)N(Cc2ccc(F)cc2)C(=O)C1 (configuration not stated)	1%	34%	-4	?	23µM*	1%
CCOC(=O)C1CCN(c2nc3c(S(=O)(=O)c4ccccc4)nnn3c3ccsc23)CC1	·	·	·	15µM*	21µM*	·
Cc1ccc(CN2C(=O)c3ccccc3Sc3ccc(C(=O)NC4CCCC4)cc32)cc1	·	·	·	?	?	-1%

High-throughput results as filed in PubChem BioAssay.
